Compound activity: PubChem, Broad Institute
NOMO-1 viab: STK33 inhibitor candidate reducing NOMO-1 cell viability; NOMO-1 AML viability, CellTiter-Glo luminescence, 72 h; 37,000 compounds, 7.5% hits; inhibition, % (test concentration not listed); in the data active means inhibition above about 80%; inconclusive means no clear call, values can overlap the other calls
U2OS ROS induce: inducers of reactive oxygen species in cancer cells | U2OS ROS induction, H2DCF-DA fluorescence | 46,000 compounds, 2% hits | ROS induction (% of piperlongumine), % at 10 µM; in the data active means ROS induction above about 79%, passing the limit was not always enough; inconclusive means no clear call, values can overlap the other calls;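 further: 0% = DMSO vehicle median and 100% = reference compound median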
* hit, by the source's call; ? = inconclusive; · = no result shown. The sample as a whole holds a higher share of hits than the screen did.

SMILES | NOMO-1 viab | U2OS ROS induce
COc1ccc(S(=O)(=O)Nc2ccc3c(c2)CC(=O)N([C@@H](C)CO)C[C@@H](C)[C@@H](CN(C)C(=O)Nc2ccc4c(c2)OCO4)O3)cc1 | 4.9 | 80.5*
COc1ccc([Si](C)(C)[C@H]2[C@H](CCO)O[C@@]3(C(=O)N(Cc4cccc(NC(=O)[C@H](C)O)c4)c4ccccc43)[C@@H]2C)cc1 | · | 11.8
COc1ccc(NC(=O)Nc2ccc3c(c2)C(=O)N([C@H](C)CO)C[C@@H](C)[C@H](CN(C)Cc2ccc(C(F)(F)F)cc2)O3)cc1 | 49.2 | -4.5
Cc1noc(C)c1S(=O)(=O)Nc1cccc2c1O[C@@H](CN(C)C(=O)Nc1ccc3c(c1)OCO3)[C@@H](C)CN([C@H](C)CO)C2=O | 13.0 | -6.8
C[C@@H]1CN([C@@H](C)CO)C(=O)c2cccc(NC(=O)Nc3ccc(C(F)(F)F)cc3)c2O[C@H]1CN(C)CC1CC1 | 82.6* | 6.8
CSc1nc2sc3c(c2c2nnc(SCC(=O)Nc4ccccc4)n12)CCC3 | 128.7* | 57.6
C[C@@H]1CN([C@H](C)CO)C(=O)Cc2cc(NS(=O)(=O)c3ccc(Cl)cc3)ccc2O[C@@H]1CN(C)Cc1ccc(-c2ccccc2)cc1 | 122.1* | 12.5
Cc1ccc(S(=O)(=O)N(C)C[C@@H]2Oc3ccc(NC(=O)CCCN(C)C)cc3C(=O)N([C@H](C)CO)C[C@H]2C)cc1 | 7.2 | -4.1
C[C@@H]1CN([C@@H](C)CO)C(=O)c2cc(NC(=O)Nc3ccc4c(c3)OCO4)ccc2O[C@H]1CN(C)Cc1ccc(C(F)(F)F)cc1 | 92.7* | 6.4
CC(=O)CCc1c(C)[nH]c2ccccc2c1=O | 13.5 | ·
COc1ccc(-n2cc(-c3ccccc3)c3c(N4CCCCC4)ncnc32)cc1 | · | 115.7*
CC(=O)Nc1ccc(NC(=O)CN(C2CCCCC2)S(C)(=O)=O)cc1 | 15.9 | -6.7
CCOc1ccc2c(c1)-c1c(ssc1=S)C(C)(C)N2C | 86.3* | -6.4
C[C@@H]1CN([C@H](C)CO)C(=O)c2cc(NC(=O)CCC(F)(F)F)ccc2O[C@H]1CN(C)Cc1ccc(Cl)c(Cl)c1 | 51.4 | 0.8
C[C@@H]1CN([C@H](C)CO)C(=O)c2cc(NC(=O)Nc3ccc(C(F)(F)F)cc3)ccc2O[C@H]1CN(C)Cc1ccccc1 | 76.3 | 0.0
C[C@@H]1CN([C@H](C)CO)C(=O)c2cccc(NC(=O)C3CCCCC3)c2O[C@@H]1CN(C)Cc1ccncc1 | 2.5 | 25.4
C[C@H](CO)N1C[C@H](C)[C@H](CN(C)C(=O)Nc2ccc(F)cc2)Oc2ncc(-c3ccccc3)cc2C1=O | · | 42.3
C[C@@H]1CN([C@H](C)CO)C(=O)c2cccc(NC(=O)Nc3ccc(C(F)(F)F)cc3)c2O[C@@H]1CN(C)CC1CC1 | 20.2 | 1.3
COc1ccc(CN(C)C[C@@H]2Oc3c(NC(=O)Nc4ccc(C(F)(F)F)cc4)cccc3C(=O)N([C@H](C)CO)C[C@@H]2C)cc1 | 89.8* | 14.8
CSc1ccc(/C=N/N(C)S(=O)(=O)c2ccc(C)cc2)cc1 | 62.2 | 72.1
C[C@@H]1CN([C@H](C)CO)C(=O)Cc2cc(NC(=O)Cc3cn(C)c4ccccc34)ccc2O[C@@H]1CN(C)Cc1ccc2c(c1)OCO2 | 17.7 | 28.9
O=C(O)C1C2C=CC(O2)C1C(=O)Nc1ccc(S(=O)(=O)N2CCc3ccccc32)cc1 (stereo not drawn) | 21.0 | 42.1
COc1ccccc1NC(=O)Cn1cnc2sc3c(c2c1=O)CCC(C)C3 (stereo not drawn) | -29.2 | -19.5
CC(NC(=O)c1cnn2c(C(F)(F)F)cc(-c3cccs3)nc12)c1ccccc1 (stereo not drawn) | · | 84.9*
C[C@@H]1CN([C@@H](C)CO)C(=O)Cc2cc(NC(=O)c3ccncc3)ccc2O[C@@H]1CN(C)S(C)(=O)=O | 16.3 | -0.6
SMILES | NOMO-1 viab | U2OS ROS induce
O=C(NCc1ccccn1)c1cnn2c(C(F)(F)F)cc(-c3cccs3)nc12 | 23.3 | 59.6
Cc1noc(C)c1NC(=O)Nc1ccc2c(c1)C(=O)N([C@@H](C)CO)C[C@@H](C)[C@@H](CN(C)Cc1ccncc1)O2 | 25.1 | -2.8
C[C@H]1CN([C@@H](C)CO)C(=O)Cc2cc(NS(=O)(=O)c3ccccc3)ccc2O[C@@H]1CN(C)S(=O)(=O)c1ccccc1 | 2.2 | -1.8
COc1ccc(NC(=O)CN(c2ccc(Cl)c(Cl)c2)S(C)(=O)=O)cc1OC | 5.4 | ·
C[C@H]1CN([C@@H](C)CO)C(=O)c2cc(NS(=O)(=O)c3ccccc3)ccc2O[C@H]1CN(C)Cc1ccc(C(F)(F)F)cc1 | 32.8 | 4.8
C[C@H]1CN([C@@H](C)CO)C(=O)Cc2cc(NC(=O)CCCCCC(=O)Nc3ccccc3N)ccc2O[C@H]1CN(C)C | ? | -0.8
CCOc1ccccc1NC(=O)C(C)Oc1ccc(OC)cc1 (stereo not drawn) | 105.1* | 2.0
C=C1C(=O)O[C@@H]2/C=C(/CO[C@@H]3O[C@H](CO)[C@@H](O)[C@H](O)[C@H]3O)CC/C=C3\C[C@H](OC3=O)[C@@H]12 | -7.5 | -5.2
C[C@@H]1CN([C@@H](C)CO)C(=O)c2cccc(NC(=O)Nc3ccc4c(c3)OCO4)c2O[C@@H]1CN(C)CC1CC1 | 18.1 | 0.0
Cc1nc(N=C(N)N)nc2ccccc12 | 88.7* | 21.0
CN(Cc1ccccc1)S(=O)(=O)c1ccccc1 | · | -2.3
C[C@H]1CN([C@@H](C)CO)C(=O)c2cc(NC(=O)Nc3ccc(C(F)(F)F)cc3)ccc2O[C@@H]1CN(C)Cc1ccccc1 | 94.3* | 9.8
COc1ccc(S(=O)(=O)N(C)C[C@H]2Oc3c(NS(=O)(=O)c4c(C)noc4C)cccc3C(=O)N([C@@H](C)CO)C[C@H]2C)cc1 | 26.4 | -11.6
O=C(CC1(O)C(=O)N(Cc2ccccc2)c2ccc(Cl)cc21)c1ccc2c(c1)OCCO2 (stereo not drawn) | 26.0 | -3.5
COc1ccc(NC(=O)Nc2cccc3c2O[C@@H](CN(C)Cc2ccc(Cl)c(Cl)c2)[C@@H](C)CN([C@@H](C)CO)C3=O)cc1 | 120.7* | 40.2
CCOc1ccc2c(=O)c(Oc3ccc(OC)cc3)coc2c1 | · | -4.8
